Reference: PubChem BioAssay (NCI)
This is part of a sample that, as a whole, favours compounds with a hit. Of some 83,000 tested, about 20% had one in any assay.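 Method: cells in 96-well plates; compound added at one concentration; 48 h incubation; percent growth measured; values under 10 scored active.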 A number with no mark means an inactive call. Active and inactive are the calls of the source.

What was measured:
Experiment in all cases: NCI-60 one-dose screen, 48 h (100 = growth as untreated, 0 = no growth, -100 = all killed)
Conditions in all cases: 10 µM unless noted
DU-145 prostate = tested on: DU-145 prostate
K-562 leukemia = tested on: K-562 leukemia
MALME-3M melanoma = tested on: MALME-3M melanoma
MDA-MB-231 breast = tested on: MDA-MB-231 breast
RXF 393 renal = tested on: RXF 393 renal
SF-268 CNS = tested on: SF-268 CNS
SF-295 CNS = tested on: SF-295 CNS
SF-539 CNS = tested on: SF-539 CNS
UACC-257 melanoma = tested on: UACC-257 melanoma
M14 melanoma = tested on: M14 melanoma
HCT-15 colon = tested on: HCT-15 colon
HT29 colon = tested on: HT29 colon
SNB-75 CNS = tested on: SNB-75 CNS
SNB-19 CNS = tested on: SNB-19 CNS
U251 CNS = tested on: U251 CNS
PC-3 prostate = tested on: PC-3 prostate
SK-MEL-5 melanoma = tested on: SK-MEL-5 melanoma
UACC-62 melanoma = tested on: UACC-62 melanoma
LOX IMVI melanoma = tested on: LOX IMVI melanoma

| SMILES | growth (DU-145 prostate) | growth (K-562 leukemia) | growth (MALME-3M melanoma) | growth (MDA-MB-231 breast) | growth (RXF 393 renal) | growth (SF-268 CNS) | growth (SF-295 CNS) | growth (SF-539 CNS) | growth (UACC-257 melanoma) | growth (M14 melanoma) | growth (HCT-15 colon) | growth (HT29 colon) | growth (SNB-75 CNS) | growth (SNB-19 CNS) | growth (U251 CNS) | growth (PC-3 prostate) | growth (SK-MEL-5 melanoma) | growth (UACC-62 melanoma) | growth (LOX IMVI melanoma) |
| --- | --- | --- | --- | --- | --- | --- | --- | --- | --- | --- | --- | --- | --- | --- | --- | --- | --- | --- | --- |
| CCC[S@](=O)c1ccc2nc(NC(=O)OC)[nH]c2c1 | 106% | 92.3% | 104% | 96.4% | 115% | 102% | 99.9% | 96.6% | 69.3% | 98.9% | 98.9% | 79.2% | 86.2% | 95.2% | 89.1% | 89.8% | 98.7% | 89.8% | 96.5% |
| CCOC(=O)C1=C(C)n2nc(CC#N)c(C#N)c2NC1c1ccc(CC)cc1 (configuration not stated) | 106% | 106% | 86.8% | 87.5% | 107% | 99.1% | 101% | 110% | 111% | 91.5% | 99.6% | 107% | 88.5% | 106% | 101% | 90.8% | 96.6% | 94.5% | 92.7% |
| O=C(Nc1ccc2ncnc(Nc3cccc(C(F)(F)F)c3)c2c1)c1cccs1 | 39.6% | 26.3% | 106% | 54.3% | 66.2% | 51.4% | 44% | 87.7% | 103% | 49.5% | 38.9% | 18% | 89.2% | 40.1% | 17% | 20.9% | 61.1% | 67.5% | 65.5% |
| CNC(=O)c1cc(Oc2ccc3c(c2)sc2nc(-c4ccc(NC(C)=O)cc4)cn23)ccn1 | 23.1% | 50.5% | 71.8% | 59.5% | 8.2% (active) | 64% | 26.2% | 62.8% | 70.9% | 46.5% | 53% | 34.7% | -0.726% (active) | 55.2% | 40.7% | 36.6% | 31.7% | 46.7% | 60.9% |
| Nc1ccc(C2=NN(C(=O)c3cc(-c4ccc(Cl)cc4)nc4ccccc34)C(c3ccc(Cl)cc3)C2)cc1 (configuration not stated) | 27.2% | 13.2% | 63% | 63.2% | -4.45% (active) | 55% | 18.2% | 8.98% (active) | 57.5% | 6.28% (active) | 26.3% | 11.5% | 67.5% | 30.5% | 31.5% | 23.3% | 28.3% | 38% | 48.3% |
| COc1ccc2[nH]c(-c3ccccc3)c(C=C(C#N)C#N)c2c1 | 35.2% | -11.9% (active) | 55.1% | 57.9% | 22.4% | 49.1% | -35.2% (active) | 14% | 69.8% | 5.54% (active) | 36.3% | 17.2% | -5.72% (active) | 73.2% | 35.2% | 13.2% | 8.94% (active) | 22.1% | 42.6% |
| COc1cccc(NC(=O)Nc2ccc(Nc3ncnc4[nH]c(C)c(C)c34)cc2)c1 | 110% | 94.4% | 122% | 108% | 111% | 94% | 95.5% | 69.3% | 98.3% | 106% | 94.1% | 95.5% | 82.2% | 98.5% | 90.3% | 93.9% | 102% | 96.6% | 99.7% |
| N#Cc1c(-c2ccc(F)cc2)nc(N=Nc2c(O)[nH]c3ccccc23)nc1N1CCOCC1 | 69.1% | 91.8% | 63.7% | 66% | 62.8% | 77.3% | 70.2% | 85.5% | 77.8% | 72.3% | 66.9% | 78.4% | 22.5% | 70.1% | 27.4% | 64.1% | 64.7% | 48.8% | 74.9% |
